Measured values published in PubChem BioAssay (NCI).
About 83,000 compounds went through this panel and 20% of them were active in at least one assay; those are over-represented in the sample as a whole.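 For each line, cells grew in 96-well plates with the test compound present at a single concentration for 48 hours.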 A number with no mark means an inactive call. Calls of active or inactive are those of the source. The calls were made as follows: active = growth percent below 10; inactive = the rest.

Assays:
Test in all cases: NCI-60 one-dose screen, 48 h (100 = growth as untreated, 0 = no growth, -100 = all killed)
Conditions in all cases: 10 µM
DU-145 prostate = test system: DU-145 prostate
K-562 leukemia = test system: K-562 leukemia
MALME-3M melanoma = test system: MALME-3M melanoma
MDA-MB-231 breast = test system: MDA-MB-231 breast
RXF 393 renal = test system: RXF 393 renal
SF-268 CNS = test system: SF-268 CNS
SF-295 CNS = test system: SF-295 CNS
SF-539 CNS = test system: SF-539 CNS
UACC-257 melanoma = test system: UACC-257 melanoma
M14 melanoma = test system: M14 melanoma
HCT-15 colon = test system: HCT-15 colon
HT29 colon = test system: HT29 colon
SNB-75 CNS = test system: SNB-75 CNS
SNB-19 CNS = test system: SNB-19 CNS
U251 CNS = test system: U251 CNS
PC-3 prostate = test system: PC-3 prostate
SK-MEL-5 melanoma = test system: SK-MEL-5 melanoma
UACC-62 melanoma = test system: UACC-62 melanoma
LOX IMVI melanoma = test system: LOX IMVI melanoma
SK-MEL-28 melanoma = test system: SK-MEL-28 melanoma

SMILES	growth (DU-145 prostate)	growth (K-562 leukemia)	growth (MALME-3M melanoma)	growth (MDA-MB-231 breast)	growth (RXF 393 renal)	growth (SF-268 CNS)	growth (SF-295 CNS)	growth (SF-539 CNS)	growth (UACC-257 melanoma)	growth (M14 melanoma)	growth (HCT-15 colon)	growth (HT29 colon)	growth (SNB-75 CNS)	growth (SNB-19 CNS)	growth (U251 CNS)	growth (PC-3 prostate)	growth (SK-MEL-5 melanoma)	growth (UACC-62 melanoma)	growth (LOX IMVI melanoma)	growth (SK-MEL-28 melanoma)
CCOC(=O)c1cc(C(=O)c2cc(OC)c(OC)c(OC)c2)n2ccc(-c3cc[n+](CC(=O)c4cc(OC)c(OC)c(OC)c4)cc3)cc12	44.8%	-44.5% (active)	63.1%	-22.8% (active)	65.7%	-14.5% (active)	94.3%	30.4%	92.5%	54.5%	83.3%	-10.1% (active)	75.8%	32.2%	-73.6% (active)	54.1%	81.4%	87.4%	-43.9% (active)	98.3%
COc1cc(/C=C2\CCCC3=C2NC(N)=NC3c2cc(OC)c(OC)c(OC)c2)cc(OC)c1OC (stereo not given)	-9.85% (active)	6.43% (active)	-42.5% (active)	28.9%	-88% (active)	15.1%	-35.3% (active)	25.9%	-31.1% (active)	-36.1% (active)	-4.55% (active)	-35.4% (active)	45.7%	61.6%	-85.2% (active)	25.9%	-96.5% (active)	-41.1% (active)	-46.7% (active)	24.9%
CCN(CC)CC(=O)N(CC)c1ccc(C)c(Cl)c1	103%	108%	96.2%	113%	105%	92.9%	101%	108%	88.7%	100%	101%	90.1%	96.9%	104%	87%	88.2%	98.4%	97.7%	93.2%	108%
CCOc1ccccc1/C=N\N=C\c1ccccc1O	98.8%	75.5%	96.5%	78.7%	121%	94.7%	105%	107%	107%	97.3%	100%	101%	97.6%	97.8%	104%	95.8%	95.5%	93%	90.3%	112%
CN(C)CCN(Cc1ccccc1)c1ccc2ccccc2n1	107%	93.4%	96.5%	87.2%	105%	103%	88.5%	106%	98%	91.3%	98%	89.7%	82%	95.6%	94.2%	81.4%	91.7%	92.9%	88.8%	101%
Nc1nccc(OCCO)n1	104%	99.3%	108%	108%	117%	101%	97.5%	101%	97.6%	102%	98.4%	88.3%	89.5%	101%	107%	103%	99.2%	106%	97.5%	112%
O=C(CCCSc1nc(-c2ccccc2)cc(-c2ccc(Cl)cc2)n1)NO	14.2%	8.59% (active)	4.49% (active)	17.7%	-19.2% (active)	14.3%	4.46% (active)	-27.2% (active)	8.34% (active)	5.54% (active)	18.5%	20.3%	5.53% (active)	20.1%	16.8%	20.6%	-27.7% (active)	-15.3% (active)	-3.49% (active)	30.9%
CCNCC(=O)Nc1ccc(C(=O)OCC)cc1	104%	96.6%	110%	119%	124%	93.6%	102%	100%	96.7%	102%	104%	90.7%	86.6%	109%	97.7%	98.3%	108%	99.2%	95%	103%
COc1ccc(C(=O)N/N=C/c2cc(C(F)(F)F)ccc2Cl)cc1	105%	95.4%	111%	89.4%	74.9%	112%	78.2%	104%	105%	104%	73.2%	99.7%	101%	91.9%	109%	90.9%	85.5%	76.9%	92.4%	96.5%
Nc1ccn(Cc2nnc(CCC(=O)c3nc4ccccc4[nH]3)o2)c(=O)n1	98.4%	79.8%	90.9%	87.3%	98.5%	95.8%	79.8%	86.8%	101%	89.8%	89.2%	89.5%	67.5%	91%	85.6%	77%	68.9%	66.2%	53.9%	104%
O=C(Nc1cccc2c1CCCC2)c1cc2ccccc2cc1O	51.2%	16.9%	26.8%	34.8%	39.5%	38.2%	79.9%	34.2%	22.3%	21.5%	30.8%	90.5%	63.8%	30.1%	33.8%	12.8%	-37.8% (active)	23%	27.2%	34.2%
COc1cc2cc(Oc3ccc(NC(=O)c4ccc(Cl)c(C(F)(F)F)c4)cc3)c(C)nc2cc1OC	43%	14.8%	37.2%	48.3%	50.8%	56.1%	7.81% (active)	57.3%	36.8%	18.4%	26.9%	26%	68.4%	39.3%	2.03% (active)	4.32% (active)	25.5%	13.9%	33%	66.9%
CCOC(=O)c1cc(C(=O)c2cc(OC)cc(OC)c2)n2ncc3ccccc3c12	46.4%	5.75% (active)	41.9%	42.9%	29.1%	46.9%	8.71% (active)	11.5%	49%	15.7%	29.8%	2.01% (active)	-10% (active)	46.8%	-13.4% (active)	31.7%	18.7%	41.7%	9.99% (active)	63%
COc1cc(NC(=O)Nc2cnc(Nc3ccc(N4CCOCC4)cc3)nc2Oc2cccc(OC)c2)cc(OC)c1	36.9%	55.4%	8.57% (active)	16.9%	-32.5% (active)	50%	34.6%	-68.4% (active)	48%	45.2%	81.9%	37.2%	9.13% (active)	66.6%	22%	47.5%	-19.9% (active)	22.8%	33.3%	32.2%
COc1cccc2ccc(CC(O)(c3ccccc3)c3ccccc3)nc12	98.1%	91.9%	101%	85%	108%	93.7%	86.4%	103%	95.5%	94.3%	54.7%	91.8%	74.6%	96.6%	97%	79%	87%	86.2%	92.4%	106%
Clc1ccc(/C=C2\CCCC3C2=Nc2ccccc2NC3c2ccc(Cl)cc2)cc1 (stereo not given)	89.2%	47.2%	89.7%	97.6%	65.3%	80%	83.3%	92.3%	79.9%	29.1%	63.7%	16%	88.2%	92%	20.8%	77.3%	88.7%	74.2%	-27.5% (active)	101%
